# Screening data (PubChem BioAssay)
# Compounds with a hit are over-represented: about 1.4% of the library has one in this group of screens.
# ERAP1 inh = ERAP1 (human) enzyme inhibition | Q9NZ08 | recombinant ERAP1, Leu-AMC fluorescence, 60 min | inhibition, % at 10.7 µM | hit rate 0.15% among 340,000 | AID 652197;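 active means mean replicate inhibition of at least 30%, or all replicates individually reaching that 30% level; inactive means mean below 30% and not every replicate reaching it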;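 further: 0% = neutral control wells and 100% = L-leucinethiol positive control wells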
# MLL AF4-AF9 inh = blocks AF4 peptide binding to human AF9. P42568. AlphaScreen, biotin-AF4 peptide binding to FLAG-AF9. hit rate 0.47% among 350,000. AID 651704. inhibition, % at 10 µM;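 active means every replicate reaching a set inhibition limit, whatever the replicate mean, cut at about 25% in these data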;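 further: 0% = plate neutral control median and 100% = total signal loss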
# PGC1a acetyl inh = lowers PGC1a acetylation signal in U2OS cells. hit rate 0.17% among 350,000. AID 651687. inhibition, % at 15.6 µM. AlphaScreen anti-acetyl-lysine; with virally co-expressed GCN5 acetyltransferase;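 active means every replicate shows inhibition of at least 40%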;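 further: 0% = neutral control wells and 100% = positive control wells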
# INS-1E GSIS act = GLuc luminescence reporter in INS-1E cells, primary screen for activators of glucose-dependent secretion of insulin. INS-1E GLuc reporter insulin secretion, 2-3 h. activation, % at 16.6 µM. hit rate 0.61% among 370,000. AID 743287;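 active means lowest replicate activation of at least 40%, so every replicate reaches that level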;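 further: 0% = median of neutral control wells and 100% = median of IBMX positive control wells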
# RAD54 inh = RAD54 (human) branch migration inhibition. Q92698. inhibition, % at 10.4 µM. RAD54 Holliday junction branch migration, FAM/BHQ fluorescence. AID 602329. hit rate 0.14% among 360,000;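 active means mean normalized replicate activity at least 40 and at least half of replicates scoring 40 or more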;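 further: 0% = median of neutral control wells and 100% = median of positive control wells; inhibitors cause a drop in the FAM fluorescence signal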
# RAD52 anneal inh = blocks human RAD52 DNA annealing. P43351. recombinant RAD52 DNA annealing, FRET fluorescence. inhibition, % at 18.7 µM. hit rate 0.46% among 360,000. AID 651710;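 active means every replicate showing at least 50% inhibition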
# Numbers without * were called inactive; · = no result given; ! = not confirmed by another sample.
SMILES,ERAP1 inh,MLL AF4-AF9 inh,PGC1a acetyl inh,INS-1E GSIS act,RAD54 inh,RAD52 anneal inh
Cc1ccc(NC(=O)CCCCCC2NC(=O)NC2C)cc1 (stereo not drawn),5.3,97.1*,4.2,16.6,-3.4,-0.3
CCCCn1c(=O)[nH]c(=O)c2c1nc(-c1ccc([N+](=O)[O-])cc1)n2CC,-2.6,-0.4,·,190.8*,-12.4,-17.6
CSc1ccc(C(=O)C2CCCN(C(=O)c3ccc4c(c3)OCO4)C2)cc1 (stereo not drawn),1.7,1.8,1.7,-9.5,2.4,-4.6
CCCc1nnc2n1N=C(c1ccc(OC)c(OC)c1)CS2,0.6,-3.7,·,106.3*,·,-10.6
CCOc1ccccc1Nc1cc2n(c(=O)n1)CCc1cc(OC)c(OC)cc1-2,1.9,-0.2,·,76.1*,·,0.9
COc1ccccc1-c1ccc(C2[C@H]3CNC[C@@H]2N3Cc2cc(-c3ccccc3)on2)cc1 (stereo partly drawn),-2.0,0.5,-8.9,-1.7,·,54.4*
O=C(C[C@@H]1CC[C@H]2[C@@H](COC[C@@H](O)CN2Cc2cccc(C(F)(F)F)c2)O1)NCc1ccc(F)cc1,0.4,-0.8,-7.8,-9.9,0.4,-6.0
O=C(C[C@@H]1CC[C@@H](NC(=O)c2ccccc2)[C@H](CO)O1)Nc1ccc(-c2ccccc2)cc1,0.5,-0.1,8.4,17.8,-12.4,-1.3
O=C(O)C[C@@H]1C=C[C@@H](NC(=O)c2ccncc2)[C@H](CO)O1,0.7,-3.0,-3.1,4.2,-0.8,5.7
F[B-](F)(F)COc1ccccc1,-1.7,-2.8,-19.3,87.7*,3.5,-18.4
O=C(C[C@@H]1CC[C@H](NS(=O)(=O)c2ccc(F)cc2)[C@H](CO)O1)NCc1ccccc1F,-0.3,-1.7,5.1,-1.6,·,-3.7
C[C@@H]1CN([C@H](C)CO)C(=O)c2cccc(NC(=O)Nc3ccc(C(F)(F)F)cc3)c2O[C@@H]1CN(C)S(=O)(=O)c1ccccc1,·,·,13.9,-15.2,·,·
COc1ccc(/C=C(\C#N)C(=O)NCc2cccnc2)cc1OC,63.5*,-3.3,0.2,8.3,·,-21.1
COc1ccc(C2=Nn3c(nnc3-c3ccccc3F)SC2)cc1OC1CCOC1 (stereo not drawn),4.4,6.3,·,45.1*,-1.3,-20.1
CN(C)CCCN1c2ccccc2CCc2ccccc21,-2.7,4.3,-10.6,·,-5.0,-8.5
O=c1c(C(c2c(O)nc3n(c2=O)CCS3)c2cccc3ccccc23)c(O)nc2n1CCS2,·,·,18.4,·,54.5*,·
O=C(Nc1ccc(C(F)(F)F)cc1)N1C[C@@H]2N[C@H](C1)C2c1ccc(-c2cccc(F)c2)cc1 (stereo partly drawn),-3.6,-4.9,62.5*!,113.5*,·,62.1*
CC(C)c1ccc(NC(=O)c2n[nH]c(=O)c3ccccc23)cc1,-1.2,-3.0,108.0*,2.1,·,11.3
CCCCc1nnc2c(N(C)S(=O)(=O)c3ccccc3)nc3ccccc3n12,1.6,-6.7,-8.3,43.6*,-18.3,7.9
O=C(C[C@@H]1CC[C@H]2[C@@H](COC[C@H](O)CN2C(=O)Cc2ccccc2)O1)NC1CCCC1,1.7,3.7,7.4,1.8,-3.8,-3.9
CN(CCc1ccccc1)C(=O)c1ccc(NC(=O)Cc2ccc(NC(=O)C3CCN(C(=O)c4ccccc4)CC3)cc2)cc1,-1.2,31.1*,4.4,0.6,-6.6,-11.4
COc1ccc(C(=O)/C=C/c2ccccc2)c(OC)c1,-1.3,4.0,39.0,9.8,-1.1,-19.5
CC(C)C[C@@H]1CN(CCCC[C@H]2CNC(=O)C(=O)N2CCC2CCCCC2)C(=O)C(=O)N1Cc1ccccc1,-2.3,1.8,·,-31.2,·,5.8
OC(c1ccccc1)(c1ccccc1)C1CCN(CCCOc2ccc(C(F)(F)F)cc2)CC1,-0.6,-0.4,·,654.3*,·,17.5
O=C(NC(=S)NCC1CCCO1)c1ccc(Cl)cc1Cl (stereo not drawn),·,·,·,56.4*,·,·
C[C@@H]1CN([C@H](C)CO)C(=O)c2cccc(NC(=O)Nc3ccc(C(F)(F)F)cc3)c2O[C@H]1CN(C)S(=O)(=O)c1ccccc1,·,·,-22.1,-0.6,·,·
CCCn1c(/C=C/c2cc[n+](C)cc2)nc2ccccc21,41.2*,-1.9,5.7,0.5,-7.8,-40.3
C[C@@H]1CN([C@@H](C)CO)S(=O)(=O)c2ccc(C#CC3CC3)cc2O[C@H]1CN(C)C(=O)C1CCCCC1,·,·,-13.2,-21.5,·,·
